One experiment has as its system CASKI. As to the kind of experiment: Primary qHTS to identify gynecologic anti-cancer compounds using libraries of approved drugs and bioactive compounds (AID 1345084). Note: nearly all actives have a fitted effect of over 55% in size. The following applies: Gynecologic cancer cell panel viability, ATPlite luminescence, 48 h; series mostly up to 57.5 µM. The procedure, abridged: (§1)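 Cell viability after 48 h drug treatment, ATPlite luminescence readout; five doses.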
A general note: qHTS replaces the single test concentration by a dilution series.

For a further experiment, the system named is Es-2. Described as above. The conditions noted are these: Gynecologic cancer cell panel viability, ATPlite luminescence, 48 h; series mostly up to 57.5 µM. The method, boiled down: as §1
For orientation: In ATP-based viability assays light output follows the ATP content of the culture.

A further experiment has as its system JEG-3. The experiment is described as above. The following applies: Gynecologic cancer cell panel viability, ATPlite luminescence, 48 h; series mostly up to 57.5 µM. The procedure, abridged: as §1
The test system of the next experiment is PA-1. The experiment is described as above. The conditions noted are these: Gynecologic cancer cell panel viability, ATPlite luminescence, 48 h; series mostly up to 57.5 µM. The method, boiled down: as §1
The next experiment relates to Tov112D. The experiment is described as above. The following applies: Gynecologic cancer cell panel viability, ATPlite luminescence, 48 h; series mostly up to 57.5 µM. The method, boiled down: as §1
Experiment [1] in a line: qHTS assay to identify inhibitors of the type 1 interferon - major histocompatibility complex class I in skeletal muscle: Counter screen cell viability and HiBit confirmation (AID 1347412). For all read-outs here: nearly all actives have a fitted effect of over 60% in size. The conditions noted are these: iHSKM muscle cells + IFN-b, HiBiT or CellTiter-Glo, 24 h; for Potency: HiBiT; for activity change, negative = inhibition: Viability, at 45.9 µM (top of the series). The procedure, abridged:
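Human myoblast knock-in line, 4.0 ng/ml IFN-beta stimulation, 24 h compound treatment. Endpoints: HiBiT lytic luminescence (HLA-B level) and CellTiter Glo (ATP). Dosing 12 concentrations, 3-fold steps, 46 uM highest final.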

Another experiment relates to HeLa. Nature of the experiment: Primary qHTS to identify gynecologic anti-cancer compounds using libraries of approved drugs and bioactive compounds (AID 1345084). Note: nearly all actives have a fitted effect of over 55% in size. The following applies: Gynecologic cancer cell panel viability, ATPlite luminescence, 48 h; series mostly up to 57.5 µM. The method, boiled down:
as §1

In a further experiment the test system is Hek293T. The experiment is described as above. The conditions noted are these: Gynecologic cancer cell panel viability, ATPlite luminescence, 48 h, control line for the selectivity index; series mostly up to 57.5 µM. The procedure, abridged:
as §1

For another experiment, the system named is SKOV3. Described as above. The conditions noted are these: Gynecologic cancer cell panel viability, ATPlite luminescence, 48 h; series mostly up to 57.5 µM. The method, boiled down: as §1
The next experiment concerns Tov-21-G. The experiment is described as above. The following applies: Gynecologic cancer cell panel viability, ATPlite luminescence, 48 h; series mostly up to 57.5 µM. The method, boiled down:
as §1

The test system of the next experiment is OV90. The description is as above. The conditions noted are these: Gynecologic cancer cell panel viability, ATPlite luminescence, 48 h; series mostly up to 57.5 µM. The procedure, abridged:
as §1

Structures are written as SMILES. Records with an inconclusive call do not appear. A number with no mark means an inactive call. Active and inactive are the calls of the source. Calls come from the whole dose curve; as a rule, active = well fitted curve in the direction sought with a large enough effect; inconclusive = small, poorly fitted or top-dose-only effect, or another doubt; inactive = no such curve, though single readings can be large; an effect the other way counts as inactive or inconclusive.
% is set by controls: 0 for no effect and ±100 for the full control effect; potency is the fitted concentration of half-maximal effect.

As to `c1cc(Nc2cc(C3CC3)[nH]n2)nc(Nc2ccc3nc[nH]c3c2)n1`, the Potency with CASKI is 1780 nM (active); with Es-2 it was 12600 nM (active); with PA-1, 3980 nM (active); in the experiment with Tov112D, 1120 nM (active); in experiment [1], 1400 nM (active). Besides, in the experiment on JEG-3, the Potency result was “inactive”. Besides, in experiment [1], the activity change, negative = inhibition was 24.1%.

For the molecule `CN(C)C1CCN(C(=O)c2ccc(NC(=O)Nc3ccc(-c4nc(N5CCOCC5)nc(N5CCOCC5)n4)cc3)cc2)CC1`, the figures for the Potency in the experiment with CASKI, with HeLa and in the experiment with Hek293T were 282 nM (active), 562 nM (active) and 398 nM (active), respectively.

With `CC(C)(C)Nc1nc2cc(Cl)c(Cl)cc2nc1S(C)(=O)=O`, the Potency in the experiment with CASKI is 35500 nM (active); in the experiment with Hek293T it was 28200 nM (active); with JEG-3 it was 15800 nM (active); in the experiment with SKOV3 it was 20000 nM (active); in the experiment with Tov-21-G, 28200 nM (active).

`COc1cccc(-c2cc(NCc3ccc4c(c3)OCO4)nc(N)n2)c1`: the Potency with Es-2 was 1410 nM (active); in the experiment on HeLa it was 1000 nM (active); with JEG-3 it was 1410 nM (active); with PA-1, 1000 nM (active); with Tov-21-G it was 1000 nM (active); in the experiment with Tov112D, 447 nM (active).

For the molecule `Cc1ccc(NC(=O)Nc2cc(C(F)(F)F)ccc2F)cc1Nc1ccc2c(c1)NC(=O)/C2=C\c1ccc[nH]1`, the Potency entry in the experiment with CASKI, in the experiment with Es-2, in the experiment with HeLa, with Hek293T, with JEG-3 and in the experiment on OV90 was “inactive” in each case. For the same molecule, the Potency result in the experiment on PA-1, with Tov-21-G and in the experiment on Tov112D was “inactive” in each case. Moreover, the Potency in experiment [1] was 31300 nM (active). For the same molecule, the activity change, negative = inhibition in experiment [1] is -28%.

With `CC[C@]1(O)CC2CN(CCc3c([nH]c4ccccc34)[C@@](C(=O)OC)(c3cc4c(cc3OC)N(C)[C@H]3[C@@](O)(C(=O)OC)[C@H](OC(C)=O)[C@]5(CC)C=CCN6CC[C@]43[C@@H]65)C2)C1` (stereo partly specified), the Potency is 1120 nM (active) with CASKI; 794 nM (active) in the experiment on Es-2; 708 nM (active) with HeLa; 3160 nM (active) with OV90; 282 nM (active) in the experiment on PA-1; 316 nM (active) with Tov-21-G. The Potency in the experiment with Tov112D is 282 nM (active).

Regarding `CN(C)C/C=C/C(=O)Nc1cccc(C(=O)Nc2cccc(Nc3ncc(Cl)c(-c4c[nH]c5ccccc45)n3)c2)c1`, the Potency in the experiment on CASKI was 1580 nM (active); with Es-2 it was 8910 nM (active); in the experiment with HeLa, 2000 nM (active); in the experiment on PA-1 it was 2820 nM (active); in the experiment on Tov112D, 1260 nM (active); in [1], 1110 nM (active). Further, the activity change, negative = inhibition in [1] is 0.891%.

With `COc1ccc(CC2C(=O)NC(C)C(=O)N(C)C3Cc4ccc(cc4)Oc4cc(ccc4OC4OC(CO)C(O)C(O)C4O)CC(C(=O)NC(C)C(=O)NC(C)C(=O)N2C)N(C)C3=O)cc1` (stereo unspecified), the Potency with CASKI is 631 nM (active); with Es-2 it was 398 nM (active); with HeLa it was 2000 nM (active); with Hek293T, 158 nM (active); with SKOV3, 1410 nM (active); with Tov-21-G, 1260 nM (active). The Potency with Tov112D is 501 nM (active).

As for `CCn1c(=O)c(-c2ccn[nH]2)cc2c(C)nc(N)nc21`, the Potency with CASKI was 15800 nM (active); with HeLa, 8910 nM (active); with Hek293T, 8910 nM (active); with OV90, 14100 nM (active); in the experiment on SKOV3 it was 10000 nM (active). The Potency entry with JEG-3 is “inactive”.

In the case of `CCC(C)C(=O)OC1CC(O)C23C4OCC5(C(O)CC2C1(C)C(O)O4)C3C(=O)CC1(C)C(c2ccoc2)CC2OC215` (stereo unspecified), the Potency result with CASKI and with JEG-3 was “inactive” each time. The Potency with Hek293T was 10000 nM (active); with OV90, 1780 nM (active); in the experiment with Tov112D it was 11200 nM (active).

As for `C=C1C(=O)O[C@@H]2[C@H]1CCC(C)=C1CCC(=O)O[C@]12C`, the Potency entry with CASKI, with HeLa and with Tov112D was “inactive” throughout.

Turning to `CNS(=O)(=O)c1ccccc1Nc1nc(Nc2ccc(N3CCN(C)CC3)cc2OC)ncc1Cl`, the Potency with CASKI was 7080 nM (active); in the experiment with Es-2 it was 12600 nM (active); in the experiment on HeLa, 2000 nM (active); in the experiment with Hek293T, 12600 nM (active); with SKOV3, 3550 nM (active); in the experiment on Tov112D, 10000 nM (active).

Regarding `C=C1C(OC(C)=O)CCC2(C)CC3(OC)OC(=O)C(C)=C3CC12` (stereo unspecified), the Potency result in the experiment with Es-2, with HeLa, in the experiment on Hek293T, in the experiment on PA-1, with Tov-21-G and in the experiment with Tov112D was “inactive” each time.

Regarding `COc1ccc(-c2cnc(-c3cccc4c3-c3ccccc3C4=O)o2)cc1`, the Potency with Es-2 is 158 nM (active); with HeLa, 199 nM (active); in the experiment with JEG-3, 2000 nM (active); in the experiment on PA-1, 355 nM (active); in the experiment on SKOV3, 158 nM (active); with Tov-21-G, 141 nM (active). Moreover, in the experiment on Tov112D, the Potency is 178 nM (active).

`COc1cc2ncnc(N3CCC(Oc4cnc5ccccc5n4)C3)c2cc1OC` (stereo unspecified): the Potency is 7080 nM (active) in the experiment with CASKI; 3980 nM (active) with Es-2; 1780 nM (active) in the experiment on HeLa; 3550 nM (active) in the experiment with Hek293T; 1000 nM (active) in the experiment with Tov112D.

Source of the values: PubChem BioAssay (NCATS).
